This note sets out measurements from PubChem BioAssay.

Values without a mark were called inactive. For some of these results: Potency and affinity values are given separately. Activity calls are given as the source filed them. Unless noted, the rule behind the calls is not given here.

A short description of assay [1]: antimalarial activity against Dd2 strain (AID 2302;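 active = growth inhibition above 50% at the single 2 µM test dose, taken to imply half-maximal potency below 2 µM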;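 note: 0% = DMSO untreated growth and 100% = chloroquine plus artemisinin killed control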). The following applies: P. falciparum Dd2 in RBCs, LDH growth readout, 72 h; at 2 µM; hits give high values.
Assay [2] in a line: HepG2 cytotoxicity, primary screen, cytotoxicity control for P. falciparum antimalarial project, cell-based, ATP luminescence (AID 2303;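 active = inhibition above 50%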;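 note: 0% = DMSO wells and 100% = digitonin-killed cells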). The following applies: HepG2 viability, 24-48 h, at 10 µM, hits give high values.
Assay [3] addresses L-lactate dehydrogenase (Plasmodium falciparum (isolate CDC / Honduras)) (UniProt Q27743). Put plainly: PfLDH activity inhibition – cell lysate, 3D7 strain, counter-screen for P. falciparum growth inhibition project (AID 2304).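 Note: 0% = vehicle and 100% = reference inhibitor.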 The settings on record: P. falciparum 3D7 crude extract, LDH APAD/NBT absorbance; at 2 µM; hits give high values.
Assay [4] can be described thus: inhibition of 3D7 malaria parasite growth – strain 3D7 (AID 2306).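 Note: 0% = DMSO wells and 100% = chloroquine plus artemisinin control wells.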 The settings on record: P. falciparum 3D7 erythrocytic growth, LDH absorbance, 72 h; at 2 µM; hits give high values.
Assay [5] addresses Calcium-dependent protein kinase 1 (Plasmodium falciparum (isolate 3D7)) (UniProt P62344). Put plainly: PfCDPK1 kinase inhibitors, biochemical, TCAMS library (AID 1159585; cut-off not given, nearly all actives have IC50 up to about 0.98 µM;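 note: inhibitors leave more ATP so luminescence rises with inhibition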). The settings on record: recombinant PfCDPK1, Kinase-Glo ATP depletion luminescence.
Assay [6] concerns the target Plasmodium falciparum protein kinase 6 (PK6, PF3D7_1337100) (UniProt Q8IDW1). Put plainly: PfPK6 kinase inhibitors, biochemical, TCAMS library (AID 1159586). The settings on record: recombinant PfPK6, Kinase-Glo ATP depletion luminescence.
Assay [7] has as its target Protein kinase 7 (PK7), Plasmodium falciparum 3D7 (PF3D7_0213400) (UniProt Q7YTF7). Kind of assay: inhibition of Plasmodium PK7 catalytic activity – biochemical, TCAMS antimalarial set, Kinase-Glo luminescence (AID 1159587). The settings on record: recombinant PfPK7, Kinase-Glo ATP depletion luminescence. Background: Kinase-Glo reads ATP consumption through a luciferase reaction.

Assay [8] has as its target Calcium-dependent protein kinase 4 (Plasmodium falciparum (isolate 3D7)) (UniProt Q8IBS5). Kind of assay: PfCDPK4 kinase inhibitors, biochemical, TCAMS library (AID 1159588; cut-off not given, nearly all actives have IC50 up to about 0.91 µM). The settings on record: recombinant PfCDPK4, Kinase-Glo ATP depletion luminescence.

Sequence of Plasmodium falciparum protein kinase 6 (PK6, PF3D7_1337100) (Q8IDW1 1-305): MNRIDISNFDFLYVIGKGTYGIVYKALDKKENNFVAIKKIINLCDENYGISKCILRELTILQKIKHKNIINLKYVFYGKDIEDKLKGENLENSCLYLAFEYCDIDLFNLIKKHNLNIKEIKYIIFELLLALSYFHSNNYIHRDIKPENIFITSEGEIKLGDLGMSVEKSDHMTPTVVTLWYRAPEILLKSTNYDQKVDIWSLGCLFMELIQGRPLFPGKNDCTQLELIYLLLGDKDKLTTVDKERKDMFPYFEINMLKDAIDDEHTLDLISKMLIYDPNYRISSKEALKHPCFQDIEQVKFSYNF
Sequence of Calcium-dependent protein kinase 4 (Plasmodium falciparum (isolate 3D7)) (Q8IBS5 whole entry, looked up): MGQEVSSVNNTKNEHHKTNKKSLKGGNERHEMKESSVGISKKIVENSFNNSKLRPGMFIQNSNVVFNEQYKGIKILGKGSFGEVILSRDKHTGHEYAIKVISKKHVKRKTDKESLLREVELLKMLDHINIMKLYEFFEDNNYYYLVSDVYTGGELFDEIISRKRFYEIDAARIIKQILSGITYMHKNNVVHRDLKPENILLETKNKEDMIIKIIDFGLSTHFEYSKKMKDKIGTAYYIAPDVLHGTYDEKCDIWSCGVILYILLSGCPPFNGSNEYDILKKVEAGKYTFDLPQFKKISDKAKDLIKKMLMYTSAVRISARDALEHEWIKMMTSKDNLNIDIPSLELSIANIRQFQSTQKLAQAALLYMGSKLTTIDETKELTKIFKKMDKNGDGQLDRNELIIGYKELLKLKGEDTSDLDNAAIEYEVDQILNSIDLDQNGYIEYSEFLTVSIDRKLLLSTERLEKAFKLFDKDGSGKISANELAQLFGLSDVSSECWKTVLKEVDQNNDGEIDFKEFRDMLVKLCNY
Sequence of Protein kinase 7 (PK7), Plasmodium falciparum 3D7 (PF3D7_0213400) (Q7YTF7 1-343): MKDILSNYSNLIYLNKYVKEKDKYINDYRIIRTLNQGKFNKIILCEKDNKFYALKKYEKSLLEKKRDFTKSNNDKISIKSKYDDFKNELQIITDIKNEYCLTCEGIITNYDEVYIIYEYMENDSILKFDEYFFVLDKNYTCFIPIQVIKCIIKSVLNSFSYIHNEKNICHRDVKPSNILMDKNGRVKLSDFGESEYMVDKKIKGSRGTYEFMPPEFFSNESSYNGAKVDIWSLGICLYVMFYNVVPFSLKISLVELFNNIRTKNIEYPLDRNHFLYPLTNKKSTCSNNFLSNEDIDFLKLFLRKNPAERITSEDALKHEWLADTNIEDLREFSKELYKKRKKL
Sequence of L-lactate dehydrogenase (Plasmodium falciparum (isolate CDC / Honduras)) (Q27743 whole entry, looked up): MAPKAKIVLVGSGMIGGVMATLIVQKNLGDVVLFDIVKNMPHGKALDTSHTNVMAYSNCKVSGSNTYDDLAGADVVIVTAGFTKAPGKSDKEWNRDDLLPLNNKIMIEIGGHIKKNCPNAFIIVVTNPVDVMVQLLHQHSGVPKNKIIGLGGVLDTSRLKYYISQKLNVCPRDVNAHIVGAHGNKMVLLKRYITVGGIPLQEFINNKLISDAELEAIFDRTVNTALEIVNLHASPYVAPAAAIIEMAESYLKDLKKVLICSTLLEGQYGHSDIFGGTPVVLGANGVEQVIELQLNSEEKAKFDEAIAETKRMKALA
Sequence of Calcium-dependent protein kinase 1 (Plasmodium falciparum (isolate 3D7)) (P62344 whole entry, looked up): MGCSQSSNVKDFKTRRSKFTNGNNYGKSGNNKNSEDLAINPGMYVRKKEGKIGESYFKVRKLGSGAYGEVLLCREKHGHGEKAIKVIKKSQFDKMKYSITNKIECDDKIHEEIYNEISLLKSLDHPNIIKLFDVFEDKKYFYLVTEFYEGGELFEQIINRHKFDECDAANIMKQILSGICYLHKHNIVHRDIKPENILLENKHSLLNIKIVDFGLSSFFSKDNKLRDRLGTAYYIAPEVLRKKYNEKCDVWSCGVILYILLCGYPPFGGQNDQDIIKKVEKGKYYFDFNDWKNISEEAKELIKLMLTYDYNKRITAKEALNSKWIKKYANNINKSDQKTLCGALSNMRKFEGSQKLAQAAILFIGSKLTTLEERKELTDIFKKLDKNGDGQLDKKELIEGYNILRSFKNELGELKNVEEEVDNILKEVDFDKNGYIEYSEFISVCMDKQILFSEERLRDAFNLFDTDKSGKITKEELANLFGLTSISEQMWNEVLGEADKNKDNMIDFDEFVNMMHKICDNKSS

The term inhibition denotes the drop in the measured response relative to a control, in per cent. As to `CCCCCc1cc(OC(=O)CCCN(CC)CC)c2c(c1)OC(C)(C)C=C2C1=CCN(Cc2ccc3ccccc3c2)CC1`, the growth inhibition is 92% (active) in assay [1] and 100% (active) in assay [4]. The inhibition in assay [2] is 94% (active); in assay [3], -2%. The result in assay [5], in assay [6], in assay [7] and in assay [8] was inactive.

`COC(=O)c1cccc(NC(=O)NCCNc2ccnc(Nc3ccc(F)cc3)n2)c1`: the growth inhibition in assay [1] is 5%; in assay [4], 93% (active). Moreover, the figures for the inhibition in assay [2] and in assay [3] were 10% and -6%, respectively. Further, the outcome in assay [5], in assay [6], in assay [7] and in assay [8] was inactive.

`CC(C)CCNC(=O)C1Cc2c([nH]c3cc(Cl)ccc23)C2(CCN(CCc3ccccc3)CC2)N1` (stereo not given): the growth inhibition in assay [1] is 55% (active); in assay [4] it was 103% (active). In addition, the inhibition in assay [2] was 17%; in assay [3] it was 5%. The result in assay [5], in assay [6], in assay [7] and in assay [8] was inactive.

`Nc1c2c(nc3ccc(NC(=O)CCCc4ccccc4)cc13)CCCC2`: the figures for the growth inhibition in assay [1] and in assay [4] were 42% and 101% (active), respectively. Besides, the inhibition was 73% (active) in assay [2] and -1% in assay [3]. Further, the result in assay [5], in assay [6], in assay [7] and in assay [8] was inactive.

Turning to `Cn1ccc(-c2cccc(Nc3ccnc4cc(-c5nccs5)ccc34)c2)n1`, the figures for the growth inhibition in assay [1] and in assay [4] were 94% (active) and 101% (active), respectively. The inhibition is 39% in assay [2] and -1% in assay [3]. Further, the result in assay [5], in assay [6], in assay [7] and in assay [8] was inactive.

Consider `Cc1sc(N2CCN(C)CC2)nc1C(=O)Nc1ccc(F)cc1C(F)(F)F`, for which the results for the growth inhibition in assay [1] and in assay [4] were 63% (active) and 92% (active), respectively. For the same compound, the inhibition in assay [2] is 7%; in assay [3], 4%. For the same compound, the result in assay [5], in assay [6], in assay [7] and in assay [8] was inactive.

Take `COCCNCc1nc(-c2ccc3c(Nc4ccc(F)c(O)c4)ccnc3c2)cs1`: the growth inhibition was 99% (active) in assay [1] and 101% (active) in assay [4]. Also, the inhibition is -7% in assay [2] and 6% in assay [3]. The result in assay [5], in assay [6], in assay [7] and in assay [8] was inactive.

As to `N#Cc1ccc(NC(=O)c2ccc(Cc3ccc4c(c3)CCN(C3CCC3)CC4)cn2)cc1`, the growth inhibition in assay [1] is 2%; in assay [4], 91% (active). Also, the inhibition in assay [2] is 66% (active); in assay [3], -4%. For the same compound, the outcome in assay [5], in assay [6], in assay [7] and in assay [8] was inactive.

As to `Cc1ccc(Nc2nc(-c3ccccn3)cs2)nc1`, the figures for the growth inhibition in assay [1] and in assay [4] were 97% (active) and 94% (active), respectively. The inhibition is 60% (active) in assay [2] and -8% in assay [3]. For the same compound, the outcome in assay [5], in assay [6], in assay [7] and in assay [8] was inactive.

Consider `CCCC(C)Nc1nc(C)cc(N[C@@H](Cc2ccccc2)C(=O)NCCOc2ccccc2)n1` (stereo not given in full), for which the growth inhibition in assay [1] is 68% (active); in assay [4] it was 101% (active). The inhibition in assay [2] is 10%; in assay [3], -1%. Also, the result in assay [5], in assay [6], in assay [7] and in assay [8] was inactive.

`NS(=O)(=O)NCCCN1CCN(c2ccccc2)CC1`: the growth inhibition in assay [1] is 73% (active); in assay [4] it was 90% (active). Besides, the inhibition in assay [2] is 2%; in assay [3], -2%. Further, the result in assay [5], in assay [6], in assay [7] and in assay [8] was inactive.

Take `Cc1cccc2[nH]c(-c3cccc(-c4cccc(NC(=O)c5csnn5)c4)c3)nc12`: the figures for the growth inhibition in assay [1] and in assay [4] were 49% and 98% (active), respectively. Further, the inhibition was 10% in assay [2] and 1% in assay [3]. The result in assay [5], in assay [6], in assay [7] and in assay [8] was inactive.

With `Cc1cc(C(F)(F)F)n2nc(C(=O)N(Cc3cncn3Cc3ccccc3F)CC3CC3)cc2n1`, the growth inhibition in assay [1] and in assay [4] was 100% (active) each time. In addition, the inhibition in assay [2] was -5%; in assay [3], 1%. The result in assay [5], in assay [6], in assay [7] and in assay [8] was inactive.

Consider `CCOc1cc(Cc2cnc(N)nc2N)cc(OCC)c1OCCCCC(=O)OC`, for which the growth inhibition was 0% in assay [1] and 95% (active) in assay [4]. The inhibition in assay [2] is -12%; in assay [3], 0%. Further, the result in assay [5], in assay [6], in assay [7] and in assay [8] was inactive.

In the case of `N#Cc1ccc2c(c1)CN(CCC1CCC(NC(=O)c3cc4cnccc4[nH]3)CC1)CC2` (stereo not given), the growth inhibition was 28% in assay [1] and 97% (active) in assay [4]. In addition, the inhibition was 13% in assay [2] and -2% in assay [3]. Further, the outcome in assay [5], in assay [6], in assay [7] and in assay [8] was inactive.

Regarding `CC(C)Nc1nc(NCCc2cnc[nH]2)nc(NCc2cccc3ccccc23)n1`, the values for the growth inhibition in assay [1] and in assay [4] were 0% and 90% (active), respectively. Also, the inhibition in assay [2] was 4%; in assay [3], 2%. For the same compound, the outcome in assay [5], in assay [6], in assay [7] and in assay [8] was inactive.

As to `O=C(NCCN1CCC(c2ncc(-c3ccccc3)o2)CC1)c1ccc(NC(=O)c2ccc(Cl)cc2)cc1`, the growth inhibition was 80% (active) in assay [1] and 101% (active) in assay [4]. The results for the inhibition in assay [2] and in assay [3] were 32% and -7%, respectively. Moreover, the result in assay [5], in assay [6], in assay [7] and in assay [8] was inactive.

As to `O=C(NC1CCN(CCC[C@]2(c3ccc(Cl)c(Cl)c3)CCCN(C(=O)c3ccccc3)C2)CC1)c1ccc(F)cc1`, the growth inhibition was 68% (active) in assay [1] and 90% (active) in assay [4]. In addition, the inhibition in assay [2] was 52% (active); in assay [3], -1%. Further, the outcome in assay [5], in assay [6], in assay [7] and in assay [8] was inactive.

`Cc1cc(N[C@@H](CC(C)C)C(=O)NCc2cccc(F)c2)nc(NCCc2ccc(F)cc2)n1`: the growth inhibition in assay [1] was 6%; in assay [4] it was 90% (active). Moreover, the inhibition in assay [2] is 0%; in assay [3] it was -2%. Besides, the result in assay [5], in assay [6], in assay [7] and in assay [8] was inactive.

For the compound `Cc1cc(Cl)c(S(=O)(=O)N2CCc3ccccc32)cc1OCC(=O)NC1CCCCC1`, the figures for the growth inhibition in assay [1] and in assay [4] were 93% (active) and 101% (active), respectively. The inhibition in assay [2] was 28%; in assay [3], -3%. Further, the result in assay [5], in assay [6], in assay [7] and in assay [8] was inactive.
